FBW7 activator: FBW7 E3 ligase activators, primary screen, biochemical, AlphaScreen, human | normalized activity (activation), % at 26.1 µM | F-box/WD repeat-containing protein 7 (Homo sapiens), Q969H0 | AID 1259310, 2017 | 650,000 tested, 0.13% active | AlphaScreen FBW7–phospho-cyclin E peptide binding, activator screen; in the data active means normalized activity above about 1.9%;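 further: purified mutant Fbw7 with reduced substrate affinity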
Target sequence (Q969H0 whole entry, looked up): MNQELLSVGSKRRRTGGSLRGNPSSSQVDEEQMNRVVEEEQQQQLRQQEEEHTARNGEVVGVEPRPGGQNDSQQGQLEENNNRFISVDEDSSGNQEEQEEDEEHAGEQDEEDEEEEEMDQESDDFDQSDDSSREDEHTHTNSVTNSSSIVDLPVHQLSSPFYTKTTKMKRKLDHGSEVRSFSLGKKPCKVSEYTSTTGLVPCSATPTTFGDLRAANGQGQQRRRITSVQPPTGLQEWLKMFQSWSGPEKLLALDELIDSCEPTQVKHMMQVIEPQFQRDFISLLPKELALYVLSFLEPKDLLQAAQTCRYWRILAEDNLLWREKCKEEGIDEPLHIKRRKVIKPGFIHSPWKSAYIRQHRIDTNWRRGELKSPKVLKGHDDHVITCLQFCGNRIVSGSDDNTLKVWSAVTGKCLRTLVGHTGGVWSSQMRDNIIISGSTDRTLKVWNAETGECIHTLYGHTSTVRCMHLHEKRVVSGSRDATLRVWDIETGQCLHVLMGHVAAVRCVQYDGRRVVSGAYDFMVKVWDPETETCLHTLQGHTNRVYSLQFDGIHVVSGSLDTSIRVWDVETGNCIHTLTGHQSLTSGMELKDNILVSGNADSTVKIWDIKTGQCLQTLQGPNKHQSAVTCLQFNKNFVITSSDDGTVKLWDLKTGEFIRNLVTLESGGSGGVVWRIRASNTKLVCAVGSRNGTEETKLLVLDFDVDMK
GPR151 activ: activators of human GPR151, primary screen, cell-based, PathHunter beta-arrestin, luminescence. PathHunter beta-arrestin GPR151 cells. AID 1508602, 2020. G-protein coupled receptor 151 (Homo sapiens), Q8TDV0. activation, % at 11.2 µM. 650,000 tested, 1% active; in the data active means activation above about 4.9%;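 further: 0% = median of compound wells and 100% = cells with positive control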
MITF inh: MITF inhibitors, primary screen, biochemical, AlphaScreen, human. AID 1259374, 2018. inhibition, % at 2.6 µM. 650,000 tested, 0.91% active. AlphaScreen MITF homodimerization, bead proximity signal. Microphthalmia-associated transcription factor (Homo sapiens), O75030; in the data active means inhibition above about 50%;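 further: 0% = vehicle wells with protein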
TEAD-YAP block: TEAD-YAP interaction inhibition, primary screen, TEAD-YAP interaction inhibitor project, luminescence, HEK-TIYL cells | TEAD-Gal4/YAP UAS-luciferase luminescence | inhibition, % at 9.12 µM | 640,000 tested, 1.4% active | AID 1259422, 2018; in the data active means inhibition above about 32%;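 further: 0% = median of test compound wells and 100% = reference inhibitor wells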
GPR151 conf act: GPR151 activators, triplicate retest, confirmation, cell-based, PathHunter beta-arrestin, luminescence | activation, % at 11.2 µM | shares compounds with GPR151 activ | GPR151 PathHunter beta-arrestin cells, 90 min; % of EA-reagent control over plate median | 6,700 tested, under 10 active;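 active means mean percent activation across replicates above the confirmation screen cutoff of 4.91%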
GPR119 counter: GPR119 activators in beta-arrestin cells, counter-screen for GPR151 activator project, cell-based, PathHunter beta-arrestin, luminescence, triplicate. 90 min; 0 = compound-well median, 100 = enzyme-acceptor control. activation, % at 11.2 µM. AID 1508611, 2020. shares compounds with GPR151 activ. 6,700 tested, 0.3% active;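 active means mean percent activation in the counterscreen above 29.09%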;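 further: counterscreen on off-target GPR119 to flag nonselective hits from the GPR151 activator screen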
An asterisk follows results filed as active; x = not tested or not shown; ! = a repeat was not active. Hits are enriched below; roughly 3.5% of the tested compounds scored in any of these assays.

SMILES	FBW7 activator	GPR151 activ	MITF inh	TEAD-YAP block	GPR151 conf act	GPR119 counter
Cc1cc(C)cc(NC(=O)c2c(C)c(-c3ccc(Cl)cc3Cl)nc3ccccc23)c1	0	0	5	-1	x	x
CC(=O)Nc1c(O)nc(SCC(=O)Nc2ccc(C)cc2)[nH]c1=O	-1	3	-6	3	x	x
COC(=O)CNC(=O)c1sc2nc(C)nc(N3CCN(c4ccccn4)CC3)c2c1C	0	0	16	-8	x	x
CC(C)(C)NS(=O)(=O)c1ccc(NC(=O)c2c(Cl)cccc2Cl)cc1	0	0	5	0	x	x
Cc1ccc(OCC(=O)OCC(=O)c2ccccc2)cc1C	0	10*	-7	-4	0	11
CC(C)=NNC(=O)c1ccc(Cl)cc1	0	12*	7	-34	0	2
Cc1cccc(Cc2c(C)nc3c(C(=O)NCC4CCCO4)cnn3c2C)c1 (stereo not given)	0	5.1*	-10	-1	0	-1
O=C(N/N=C/c1ccc(O)cc1)c1cccc(O)c1	0	-6	-2	23	x	x
CC(=O)Nc1ccc(/C=C(\c2nc3ccccc3[nH]2)S(=O)(=O)c2ccccc2)cc1	0	6.6*	6	-3	0	3
O=C1CC(C(=O)N2CCC3(CC2)CC3C(=O)NCCC2=CCCCC2)c2ccccc21 (stereo not given)	0	5.5*	-4	-5	0	6
Cc1ccc2nc(-c3ccc(NC(=O)c4sc5ccccc5c4Cl)cc3)sc2c1	0	-1	0	-8	x	x
Cc1nc(NCc2ccccn2)c2cc(C)sc2n1	0	3	10	12	x	x
O=C(c1nc2sccn2c1CNCC(c1cccnc1)N1CCOCC1)N1CCCC1 (stereo not given)	0	9.8*	6	13	0	-1
Cc1nc2c(C(=O)NCc3ccccc3Cl)cnn2c(C)c1Cc1cccc(Cl)c1	0	5.3*	-1	2	-1	-3
Cc1ccc(-c2csc(NC(=O)c3cccc(Oc4ccccc4)c3)n2)cc1	0	0	19	-10	x	x
Cc1ccc(C(C)C)cc1OCCOCCNCCN(C)C	0	5.1*	-19	12	-1	-1
COc1ccc2c(CC(=O)OCc3c(C)noc3C)coc2c1	0	5.1*	0	9	-2	-10
COc1ccc(C(c2c(NC(=O)c3ccco3)sc(C)c2C)N2CCN(C)CC2)cc1 (stereo not given)	0	-1	5	3	x	x
CC(C)Cn1c(CN2CCN(c3ccc(F)cc3)CC2)nc2c1c(=O)n(C)c(=O)n2C	0	10*	11	2	1	6
CC(C)(C)C1CCc2c(sc(NC(=O)c3ccccc3F)c2C(=O)N2CCCCCC2)C1 (stereo not given)	0	3	2	-2	x	x
C/C(=N\NC(=O)c1cccs1)c1cccc(N)c1	0	-1	9	-79	x	x
O=Cc1cc(COc2ccc(F)cc2Cl)cs1	0	0	-2	-64	x	x
CCOC(=O)c1cnc2ccc(OCC)cc2c1Nc1cccc(OC)c1	0	0	3	-1	x	x
COc1ccc(C(C)=O)cc1CSc1nc2ccccc2c(=O)n1NC(=O)c1ccccc1	0	-1	7	-15	x	x
CCCC(=O)Nc1ccc(Oc2ccc3c(c2)C(=O)NC3=O)cc1	0	-1	15	-6	x	x
SMILES	FBW7 activator	GPR151 activ	MITF inh	TEAD-YAP block	GPR151 conf act	GPR119 counter
Nc1nnc(SCc2cc(Cl)ccc2Cl)s1	0	1	8	-2	x	x
CN(C)CCCN(CCCN(C)C)Cc1cccc(Oc2ccccc2)c1	0	1	24	-4	x	x
O=C(Nc1cccc(O)c1)c1cc(-c2cccnc2)on1	0	-2	-12	-18	x	x
Cc1cc(N(C)C)nc(NCCNC(=O)/C=C/c2ccccc2)n1	0	5.7*	13	19	0	-7
COc1ccc(S(=O)(=O)NC(C)C(N)=O)cc1 (stereo not given)	0	6.0*	3	3	0	2
C=CCN1C(=O)c2oc3ccccc3c(=O)c2C1c1ccccc1 (stereo not given)	0	6.4*	-8	-8	0	-2
C[C@]1(Cn2ccnn2)[C@H](C(=O)O)N2C(=O)C[C@H]2S1(=O)=O	0	10*!	8	-2	1	7
CCOc1ccc2nc(NC3=NC(C)(C)CC(C)=N3)nc(C)c2c1	0	-1	-1	28	x	x
COc1ccc(OC)c(N(CC(=O)NCc2ccc(Cl)cc2)S(C)(=O)=O)c1	0	0	-9	-12	x	x
CC1CCN(S(=O)(=O)c2ccc(NC(=O)CSc3nc4ccccc4o3)cc2)CC1	0	16*	4	11	2	27
O=C(O)CC1c2ccccc2CCN1S(=O)(=O)c1ccc(Cl)cc1 (stereo not given)	0	6.0*	9	-1	2	12
O=C(CN1C(=O)c2ccccc2C1=O)Nc1nc(-c2nc3ccccc3s2)cs1	0	2	3	-53	x	x
COc1cc(Br)cc(CN2CCN(C=O)CC2)c1O	0	7.3*	-18	4	1	2
Cc1cc2c(cc1S(=O)(=O)NCCc1ccc(Cl)cc1)OCCN2C	0	0	-3	-5	x	x
COc1ccnc(N2CCC(N(CC3CC3)C(=O)c3cccnc3)CC2)n1	0	1	3	-1	x	x
N#C/C(=C/c1ccc(Br)s1)c1ccc(C(=O)O)cc1	0	-2	17	-2	x	x
Cc1nc(CN(C)Cc2ccc(C(=O)NCc3ccccc3Cl)c(=O)[nH]2)cs1	0	5.2*	4	-15	0	3
Cc1cc(C)c(S(=O)(=O)NCCc2ccc(S(N)(=O)=O)cc2)c(C)c1	0	7.1*	4	12	1	11
Cc1c(Cl)cccc1NC(=O)C(=O)NC(C)c1ccccc1 (stereo not given)	0	1	1	3	x	x
CCOC(=O)c1c(NC(=O)c2ccccc2F)sc(C(=O)Nc2ccccc2C)c1C	0	7.9*	3	-5	1	13
CCCN1C(=O)C(=O)c2cc(C)ccc21	0	0	2	-3	x	x
O=S(=O)(c1ccc(-c2cccs2)cc1)C1CCN(CCc2ccccn2)CC1	0	0	3	3	x	x
CCOC(=O)CSc1nnc2c3c(C)c(C)sc3ncn12	0	5.8*	0	-5	0	2
COC(=O)C1=C(C)N=c2s/c(=C/c3cccc([N+](=O)[O-])c3)c(=O)n2C1c1ccccc1Cl (stereo not given)	0	-1	-7	4	x	x
N#CC1=C(N)OC(c2ccccc2)=C(n2cnc([N+](=O)[O-])c2)C1c1cccnc1 (stereo not given)	0	8.2*	-5	2	-1	-4

Screens from PubChem BioAssay.
